Most compounds without a hit are left out; they make up all but 1.6% or so of the library.
PERK inh – inhibitors of human PERK kinase; Q9NZJ5; CHO PERK-DD fusion, SEAP luminescence translation reporter; inhibition, % at 5.6 µM; 0.17% of 220,000 active; AID 1416;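 active means inhibition above the mean inhibition of all tested compounds plus 3 SD, set separately per screening campaign, cut at about 2.9% in these data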;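 further: PERK kinase domain activated by AP20187 dimerizer at 100 nM; 0% = DMSO with dimerizer and 100% = rapamycin at 8.4 µM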
eIF4E 4G PPI – blocks eIF4E binding to eIF4G; TR-FRET eIF4E-eIF4GI(517-606) binding, 2 h; 0.37% of 220,000 active; P63073+Q04637; inhibition, % at 21.7 µM;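 active means inhibition above about 30%, limit read from the data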;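 further: 0% = full FRET control wells and 100% = background wells lacking eIF4GI fragment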
PABP1 MLLE inh – inhibitors of microRNA-mediated deadenylation, human PABP1 MLLE binding; 0.36% of 360,000 active; inhibition, % at 20 µM; P11940; GST-MLLE / FITC-PAM2 fluorescence polarization; in the data active means inhibition above about 35%, passing the limit was not always enough;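 further: plate controls were DMSO wells with GST-MLLE for no effect and wells lacking GST-MLLE protein for full effect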
eIF4H inh – inhibitors of RNA binding by human eIF4H; Q15056; eIF4H fluorescence polarization binding assay; inhibition, % at 35 µM; 0.94% of 290,000 active;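 further: calls also rest on retests at 20 µM and on dose response follow-up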
PABP FP inh – blocks human PABP binding to poly(A) RNA; AID 2014; P11940; fluorescence polarization; inhibition, % at 35 µM; 1% of 290,000 active;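 further: calls also rest on retests at 20 µM and on dose response follow-up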
* = called active by the depositor; i = inactive; ? = inconclusive; . = not tested or not shown; + = active, no number; [ ] = remark or other dose. Unless noted, how the calls were made is not given here.

SMILES	PERK inh	eIF4E 4G PPI	PABP1 MLLE inh	eIF4H inh	PABP FP inh
Cc1c(C(=O)OCc2ccccc2)[nH]c2c1C(=O)CC(c1ccco1)C2 (stereo not drawn)	0.4	15.2	8.3	81.1	0.7*
CC1(c2ccc([N+](=O)[O-])cc2)Nc2ccccc2S1 (stereo not drawn)	.	.	41.9*	0.6	-3.1
S=C(Nc1ccccn1)NC1CCCCC1	0.1	94.3*	-41.5	3.0	-5.3
CC(=O)[C@@H]1[C@@H](C(=O)c2ccc(F)cc2)[C@]2(C(=O)Nc3ccccc32)[C@H]2C=Cc3cc(F)ccc3N12	0.1	-4.3	12.5	3.5	5.6
O=C(NC(c1ccc(Cl)cc1)c1cc(Cl)c2cccnc2c1O)c1cccnc1 (stereo not drawn)	0.7	4.3	-1.5	?	89.7*
COc1ccccc1CNc1nc(-c2cc(C)n(C)c2C)cs1	0.6	46.9*	-54.0	?	40.3
Cc1ccc([C@H]2C[C@@H](n3cc(COC(=O)c4ccccc4)nn3)[C@H](O)CN2C(=O)c2cccs2)cc1	.	.	2.7	.	.
CCC(c1nnnn1Cc1ccco1)N(Cc1ccccc1OC)Cc1cc2cc(C)ccc2[nH]c1=O (stereo not drawn)	1.1	-7.1	-20.5	-4.8	-1.2
O=C(COC(=O)c1ccco1)Nc1ccc(N2CCOCC2)cc1	.	.	-3.6	.	.
O=[N+]([O-])c1ccc(/C=[N+](\[O-])[C@@H]2CCCC[C@@H]2/[N+]([O-])=C/c2ccc([N+](=O)[O-])o2)o1	.	.	5.5	81.0*	48.2*
N#Cc1c(N)nc(SCC(=O)C23CC4CC(CC(C4)C2)C3)c(C#N)c1-c1ccc(Cl)cc1	0.6	-42.2	-76.8	7.4	-9.2
Cc1ccc(OCC(=O)N/N=C\c2ccc(-c3cccc(C(=O)O)c3)o2)c(C)c1	0.9	2.7	-3.7	89.4*	1.8
CNC(=S)N=Nc1c(O)[nH]c2ccccc12	0.6	-4.4	28.8	0.9	-7.5
C=CCNC(=S)NS(=O)(=O)c1cccs1	-0.1	1.0	44.3*	-3.5	-15.1
O=C(Nc1ccc(-n2cnnn2)cc1)C(c1ccccc1)c1ccccc1	-0.2	-5.8	1.3	-9.5	61.6*
CCOC(=O)c1c(N)sc2c(O)c(Br)ccc12	2.8	39.1*[fluorescence artefact?]	-3.8	-2.1	2.9
O=C1NC(=S)N(C(=O)c2ccc(F)cc2)/C1=C/c1ccccc1	-0.6	7.5	-130.0	71.7*	+
COc1ccc(C2=Nc3cccc4cccc(c34)N2)cc1	0.6	-6.5	-2.9	78.1*	22.0
Cc1ccc2c(c1)S/C(=C/c1ccc[n+](C)c1)N2CCO	1.5	1.0	-119.0	1.5	-5.3
CC(C)c1ccc(S(=O)(=O)N2CCC(C(=O)N3CCN(c4cccc(Cl)c4)CC3)CC2)cc1	.	.	-0.8	.	.
O=C(O)CCC(=O)Nc1sc2c(c1C(=O)Nc1cccc3ccccc13)CCCCC2	0.3	0.7	-78.4	57.5*	1.4*
Cc1c2ccccc2nc2c(F)c(NCCO)c(F)c(F)c12	0.6	10.2	126.2	86.6	3.3
CCC(=O)Nc1sc2c(c1C(N)=O)CCN(Cc1ccccc1)C2	.	.	2.6	95.5	31.8*
O=C(c1cc2cc([N+](=O)[O-])ccc2oc1=O)n1cccn1	0.8	1.6	0.1	98.5	2.3*
O=C(COC(=O)/C=C/c1ccc(OC(F)F)cc1)Nc1cccc(S(=O)(=O)N2CCOCC2)c1	.	.	0.3	.	.
SMILES	PERK inh	eIF4E 4G PPI	PABP1 MLLE inh	eIF4H inh	PABP FP inh
O=C(NCc1ccc(F)cc1)N1CCN(C(=O)c2ccccc2)CC1	.	.	3.4	.	.
CC1CCC(C(C)C)C(OCC(O)C[N+]2(C)CCCCC2)C1 (stereo not drawn)	0.9	4.1	-108.3	2.6	58.8*
COc1ccc(/C=N/N=C2/NC(=O)C(CC(=O)NC(N)=O)S2)cc1 (stereo not drawn)	0.7	-1.1	-0.8	0.2	8.5
CC(C)C1=C2CCCCC2NC(=O)N1 (stereo not drawn)	1.3	-8.9	61.6*	0.4	18.7
Cc1ccc(NC(=S)N=Nc2c(O)[nH]c3ccccc23)cc1	-1.1	-5.0	25.7	8.5	10.9
CC(=O)Nc1cc(NC(C)=O)cc(C(=O)NCC2(N3CCOCC3)CCCCC2)c1	.	.	-1.0	.	.
CC(=O)Nc1ccc(NC(=O)C(C)OC(=O)[C@@H]2CCCN2C(=O)c2cccs2)cc1 (stereo partly drawn)	.	.	-12.9	.	.
O=[N+]([O-])c1ccc(CSc2ccc(S(=O)(=O)N3CCOCC3)cn2)cc1	.	.	37.5*	.	.
O=S1(=O)CCOC[C@H](c2ccccc2)N1Cc1ccccc1F	.	.	1.8	-13.8	-13.6
Cc1cccn2c(CNCCCn3ncc4ccccc43)c(C(=O)N3CCCCC3)nc12	-0.3	4.4	-3.0	-1.9	53.2*
Nc1n[nH]c(=S)n1/N=C1/C(=O)Nc2ccccc21	0.6	1.3	44.5*	37.5	-10.3
O=C(CC(=O)c1c(F)cccc1Cl)c1ccccc1O	.	.	-3.6	-6.1	-1.7
CC1CCCCC1NC(=O)CN1C(=O)c2cccc(N)c2C1=O (stereo not drawn)	0.9	2.0	49.8*	105.7*	+
Cc1cccn2c(=O)c3cc(C(N)=S)c(=N)n(CCCN4CCOCC4)c3nc12	1.2	3.2	19.4	74.8*	+
COc1cc2cc(CN(Cc3nnnn3Cc3ccccc3)CC3CCCO3)c(=O)[nH]c2cc1OC (stereo not drawn)	-0.8	3.8	16.7	53.6*	68.3*
COc1ccccc1C(N)=S	1.3	-2.4	40.0*	-0.1	8.9
Cc1cc(O)c(-c2cc(O)c(C)cc2O)cc1O	-0.4	6.0	47.8*	1.1	2.6
CCC(C)(C)n1nnnc1C(C(C)C)N(Cc1ccco1)Cc1cc2cc3c(cc2[nH]c1=O)OCO3 (stereo not drawn)	-0.3	2.8	35.6	86.6	59.4*
Cc1ccc2c(c1)N(C)/C(=C/c1cccc[n+]1C)S2	.	.	-144.8	5.7	64.0*
COc1ccc(NC(=O)c2cccc3c2C(=O)c2ccc(-c4cnc(OC)nc4)cc2S3(=O)=O)cc1	.	.	-6.5	.	.
Cn1c(Cc2c[nH]c3ccccc23)n[nH]c1=S	0.7	-2.5	-18.4	6.5*	70.2
N#Cc1c(SCC(=O)Nc2nc3ccccc3s2)sc2c(O)cc(=O)[nH]c12	.	.	-2.9	.	.
CCC(c1nnnn1Cc1ccco1)N(Cc1cc2cc(C)cc(C)c2[nH]c1=O)CC1CCCO1 (stereo not drawn)	-0.1	5.6	0.7	20.0*	56.2
O=C1CCCC2=C1C(c1ccco1)Nc1ccc3ccccc3c12 (stereo not drawn)	0.4	20.6	-3.7	80.5*	84.1*
CCOc1ccc2[nH]c(=O)c(C(c3nnnn3Cc3ccco3)N3CCCC(C)C3)cc2c1 (stereo not drawn)	-0.2	-0.9	-13.1	30.5*	51.0
SMILES	PERK inh	eIF4E 4G PPI	PABP1 MLLE inh	eIF4H inh	PABP FP inh
COc1ccc(-n2c(Cc3cc(=O)[nH]c(=O)[nH]3)nnc2SCC(=O)NC2CCCC2)cc1	0.3	-0.9	11.9	30.1	26.2
COCCNC(=S)N(CCO)Cc1cc2cc3c(cc2[nH]c1=O)OCCO3	.	.	39.3*	5.5	-6.4
CC(C)CNC(=O)COC(=O)c1c2c(nc3ccccc13)/C(=C\c1cccs1)CC2	.	.	-5.8	.	.
O=C(O)C(O)c1ccco1 (stereo not drawn)	0.8	22.3	-6.6	103.9*	7.9*
O=C(CN1CC(=O)Oc2ccccc21)OCC(=O)c1ccccc1	2.9*	0.9	13.9	14.8	0.8
CC(C)(C)c1ccc(S(=O)(=O)NC(=O)C2(C)CCN2C(=O)C2(c3ccc(Cl)cc3)CC2)cc1 (stereo not drawn)	.	.	14.9	.	.
